Hits are enriched below; roughly 8.1% of the tested compounds scored in any of these assays.
NOMO-1 viab – STK33 inhibitor candidate reducing NOMO-1 cell viability; NOMO-1 AML viability, CellTiter-Glo luminescence, 72 h; inhibition, % (test concentration not listed); actives 7.5% (n = 37,000); AID 2330; in the data active = inhibition above about 80%
MITF inh – blocks MITF activity. TRPM1 promoter luciferase, luminescence, 24 h. inhibition, % (no concentration beside the values). actives 0.28% (n = 37,000); in the data active = inhibition above about 85%;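 note: human melanocyte line stably carrying TRPM1 promoter luciferase reporter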
Hedgehog inh – blocks Sonic Hedgehog signaling | actives 2.1% (n = 22,000) | Shh-LIGHT2 Gli-luciferase reporter, 30 h | inhibition, % (test concentration not listed);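 active = mean inhibition across valid replicates above about 65%, limit read from the data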;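 note: pathway switched on by Shh-conditioned medium diluted 1 in 25 in low serum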
* hit, by the source's call; ? = inconclusive; . = no result shown.

SMILES	NOMO-1 viab	MITF inh	Hedgehog inh
C/C=C(\C)C(=O)OC1C(C)=C2C(C1OC(=O)CCCCCCC)C(C)(OC(C)=O)CC(OC(=O)CCC)C1(O)C2OC(=O)C1(C)O (stereo not given)	120*	51	101*
CCN1C[C@]2(C)CC[C@H](O)[C@@]34C2[C@H](OC)C([C@@H]13)[C@@]1(O)C[C@H](OC)[C@H]2C[C@@H]4[C@@H]1[C@H]2O	107*	26	-4
C[C@]12CC[C@H](O)C[C@H]1CC[C@@H]1[C@@H]2C[C@@H](O)[C@]2(C)[C@@H](C3=CC(=O)OC3)CC[C@]12O	98*	18	-47
COP(=S)(OC)SCn1nnc2ccccc2c1=O	-19	-4	-42
NC(N)=NC(N)=Nc1ccc(Cl)cc1	6	0	-4
COc1ccc(CCNCc2cc(Cl)cc(Cl)c2OC)cc1OC	15	7	.
CC(=O)O[C@H]1C[C@H](O[C@H]2[C@@H](O)C[C@H](O[C@H]3[C@@H](O)C[C@H](O[C@H]4CC[C@@]5(C)C(CCC6C5C[C@@H](O)[C@]5(C)[C@@H](C7=CC(=O)OC7)CC[C@]65O)C4)O[C@@H]3C)O[C@@H]2C)O[C@H](C)[C@H]1O[C@@H]1O[C@H](CO)[C@@H](O)[C@H](O)[C@H]1O (stereo not given in full)	107*	29	-12
C=C1CC[C@]2(O)[C@]3(C)C[C@@]4(O)O[C@@]2([C@@H]1O)[C@]1(O)[C@@]3(O)[C@H]([C@H](OO)c2ccc[nH]2)[C@](C)(C(C)C)[C@@]14C	-5	-2	13
CCN1C[C@]2(C)CC[C@H](O)[C@]34C1[C@H](C[C@H]23)[C@@]1(O)C[C@H](OC)[C@H]2C[C@@H]4[C@@H]1C2O (stereo not given in full)	-9	4	-28
CC[C@H]1C2C[C@H]3[C@@H]4N(C)c5ccccc5C45C[C@H](C2[C@H]5O)N3[C@@H]1O (stereo not given in full)	27	6	36
CCOCN(C(=O)CCl)c1c(C)cccc1CC	109*	99*	80*
COc1cc2c(cc1OC)C13CCN(C)CC4=CCOC5CC(=O)N2C1C5C4CC3=O (stereo not given)	23	4	20
Cc1cc(OCC(=O)N(C)C)c2c3c(c(=O)oc2c1)CCCC3	-6	-4	.
COc1c2c(c(CC=C(C)C)c3oc(=O)c(-c4ccc(O)cc4)c(O)c13)OC(C)(C)C=C2	23	-11	24
CCN1C[C@]2(C)CC[C@H](OC)[C@@]34C1[C@@]1(OCO[C@@]15C[C@H](OC)[C@H]1C[C@]3(O)[C@@H]5[C@H]1OC)[C@@H](OC(C)=O)[C@H]24	11	-6	3
CC(=O)OCC(=O)[C@H]1CC[C@H]2[C@@H]3CC[C@H]4C[C@H](O)CC[C@]4(C)[C@H]3C(=O)C[C@]12C	23	16	-54
COC1CC(OC2CCC3(C)C(CCC4(O)C3CC(OC(=O)c3ccccc3)C3(C)C(O)(C(C)=O)CCC43O)C2)OC(C)C1OC1CC(OC)C(OC2OC(C)C(O)C(OC)C2O)C(C)O1 (stereo not given)	32	-7	-2
C=CC/C=C\C/C=C\CCCCCCCc1cc(O)cc(O)c1	109*	6	28
Cn1c2c(c3ccccc31)CCNCC2	-4	0	14
CCN1CC2(COC)CCC(O)C34C5CC6C(OC)CC(O)(C5C6O)C(C(OC)C23)C14 (stereo not given)	1	-2	-17
C/C=C/[C@@H]1[C@H]2C[C@@H](C)CC[C@@H]2C(C)=C[C@H]1C(=O)c1c(O)c(-c2ccc(O)cc2)c[nH]c1=O	52	20	-9
C[C@H]1O[C@@H](O[C@H]2[C@@H](O)C[C@H](O[C@H]3[C@@H](O)C[C@H](O[C@H]4CC[C@@]5(C)[C@H](CC[C@@H]6[C@@H]5CC[C@]5(C)[C@@H](C7=CC(=O)OC7)CC[C@]65O)C4)O[C@@H]3C)O[C@@H]2C)C[C@H](O)[C@@H]1O	124*	48	3
CC(C)c1cc2c(cc1O)[C@@]1(C)C[C@@H](O)CC(C)(C)C1CC2 (stereo not given in full)	103*	-4	-21
CC(C)c1cc2c(cc1O)[C@@]1(C)C[C@@H](O)CC(C)(CO)C1CC2 (stereo not given in full)	18	-7	-4
CC[C@H]1CN2CC[C@H]1C[C@@H]2[C@@H](O)c1ccnc2ccc(OC)cc12	23	-4	17
SMILES	NOMO-1 viab	MITF inh	Hedgehog inh
C[C@@H]1C(=O)O[C@H]2[C@H]1CC[C@@]1(C)C=CC(=O)[C@@]3(C)O[C@@]213	88*	-2	18
Nc1ncnc2nc(SCc3nc4ccc(I)cc4c(=O)n3-c3ccccc3)[nH]c12	3	1	.
Cc1cc(Br)c(NC(=O)C2C(C)(C)C2(C)C)c(Br)c1	89*	11	65*
CCOC(=O)c1cc(C(C)(C)C)nc(OC(=O)N(C)C)c1C#N	101*	0	27
CC12C/C(=C\c3ccccc3)C(=O)C[C@@H]1CCC1C2CCC2(C)C1CC[C@]2(C)O (stereo not given in full)	2	7	7
COC(=O)C1CC(=O)C[C@H]2[C@]3(C)C[C@@H](c4ccoc4)OC(=O)[C@H]3CC[C@@]12C (stereo not given in full)	1	-20	0
CN1Cc2c(ccc3c2OCO3)[C@@H]2[C@H]1c1cc3c(cc1C[C@@H]2O)OCO3	138*	23	-8
CC1OC(O[C@H]2C[C@@H](O)[C@]3(CO)[C@H]4[C@H](O)C[C@]5(C)[C@@H](C6=CC(=O)OC6)CC[C@]5(O)[C@@H]4CC[C@]3(O)C2)C(O)C(O)C1O (stereo not given in full)	98*	6	-25
CC(C)NCC(O)c1ccc(N)c(C#N)c1 (stereo not given)	-15	-14	-30
CCC1(C)CC(=O)NC(=O)C1	14	-8	-16
CCc1nc2ccccc2c(=O)n1-c1ccc(OC)cc1	6	3	-3
COC(=O)[C@@]12C(=O)C(C)C(=O)[C@]1(C)C(C)=C[C@H]1[C@]3(C)CC[C@H](OC(C)=O)C(C)(C)[C@H]3CC[C@@]12C (stereo not given in full)	17	-15	-10
O=c1c2ccccc2[se]n1-c1ccccc1	141*	9	?
C[C@@H]1O[C@@H](O[C@H]2C[C@@H](O)[C@]3(CO)C4C(CC[C@]3(O)C2)[C@@]2(O)CC[C@H](C3=CC(=O)OC3)[C@@]2(C)C[C@H]4O)[C@H](O)[C@H](O)[C@H]1O (stereo not given in full)	107*	7	-16
c1cncc(C2=NCCC2)c1	15	-1	-74
CCCCCc1cc(O)c2c(c1)OC(C)(C)[C@@H]1CCC(C(=O)O)=CC21 (stereo not given in full)	20	19	24
Oc1cccc2cccnc12	111*	18	-37
C[C@@H]1O[C@@H](OC2CCC3(C)C4CCC5(C)C(C6=CC(=O)OC6)CCC5(O)C4CC[C@H]3C2)[C@H](O)[C@H](O)[C@H]1O (stereo not given in full)	109*	2	18

Assay outcomes: PubChem BioAssay, Broad Institute
